Compound activity deposited in PubChem by The Scripps Research Institute Molecular Screening Center.
DAX1 inh-1 – inhibitors of DAX1 repression of SF-1 activated StAR promoter; HEK293T StAR-luciferase reporter, SF-1/DAX-1 repression relief; inhibition, % at 6.8 µM; actives 1.1% (n = 370,000); AID 652010;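 active means inhibition above the mean over all tested compounds plus 3 SD, cut at about 3.6% in these data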;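 further: 0% = DAX-1 cells with DMSO and 100% = cells lacking DAX-1 with DMSO; higher inhibition means more luminescence from relief of DAX-1 repression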
hcDAF12 agonist – activators of H. contortus DAF-12 nuclear receptor | HEK293 hcDAF-12 lit1-tk-luc reporter, luminescence; 0% DMSO, 100% Δ7-dafachronic acid | activation, % at 6.8 µM | actives 1.4% (n = 370,000) | AID 652067;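 active means activation above the mean of all tested compounds plus 3 SD, cut at about 5.5% in these data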;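 further: 100% = response to 3 µM Δ7-dafachronic acid high control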
hgDAF-12 ag – hgDAF-12 agonism, primary luciferase screen; HEK293 GAL4-hgDAF12 UAS-luciferase reporter, agonist luminescence; normalized to butyrate control; activation, % at 6.8 µM; actives 1.8% (n = 370,000);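 active means activation above a cutoff set at the mean of all screened compounds plus 3 SD, cut at about 10% in these data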;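 further: 0% = DMSO wells and 100% = sodium butyrate wells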
DAX1 inh-2 – inhibits human nuclear receptor DAX1. HEK293 Gal4-DAX1 luciferase reporter, luminescence. AID 504766. P51843. inhibition, % at 6.75 µM. actives 0.99% (n = 340,000);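 active means inhibition above the mean over all tested compounds plus 3 SD, cut at about 4.2% in these data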;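 further: 0% = DAX1-transfected cells with DMSO and 100% = empty-vector control cells with DMSO; inhibition shows as a rise in luminescence from relieved DAX1 repression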
Target sequence (P51843 207-470 limits assumed): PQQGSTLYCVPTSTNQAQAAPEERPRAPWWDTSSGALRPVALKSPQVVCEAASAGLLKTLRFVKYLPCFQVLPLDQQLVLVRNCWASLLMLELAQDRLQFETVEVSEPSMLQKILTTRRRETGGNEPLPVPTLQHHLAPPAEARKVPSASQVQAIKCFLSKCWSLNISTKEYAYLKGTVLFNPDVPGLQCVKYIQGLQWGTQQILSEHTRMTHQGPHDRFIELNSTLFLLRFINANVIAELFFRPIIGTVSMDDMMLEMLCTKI
ssDAF12 agonist – activators of S. stercoralis DAF-12 nuclear receptor | activation, % at 6.8 µM | HEK293 ssDAF-12/GRIP1 lit1-tk-luc reporter, luminescence; % of 3 µM dafachronic acid response | AID 652126 | actives 1% (n = 370,000);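 active means activation above the mean over all tested compounds plus 3 SD, cut at about 0.9% in these data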;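 further: 0% = DMSO-only wells and 100% = 3 µM delta7-dafachronic acid wells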
DAX1 inh confirm – confirmation of human DAX1 (NR0B1) inhibitors; shares compounds with DAX1 inh-1; HEK293T StAR-promoter luciferase reporter, SF-1/DAX-1 repression; actives 87% (n = 2,400); inhibition, % at 6.8 µM;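 active means inhibition above the average of every tested compound plus 3 SD, cut at about 3.8% in these data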;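 further: 0% = DAX-1 cells with DMSO and 100% = no DAX-1 control cells with DMSO; active compounds raise luminescence by relieving repression of the StAR reporter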
SF1 mutant ctr – counter-screen for DAX1 inhibitors: nonselective inhibitors with SF-1 AF2 mutant; HEK293 StAR-luciferase, luminescence; shares compounds with DAX1 inh-1; inhibition, % at 6.8 µM; actives 78% (n = 2,400); AID 652136;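 active means inhibition above the mean of all tested compounds plus 3 SD, cut at about 3% in these data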;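 further: 0% = DAX-1 transfected cells with DMSO and 100% = cells without DAX-1 with DMSO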
* hit, by the source's call; · = not tested or not shown. Most compounds without a hit are left out; they make up all but 4.1% or so of the library.

SMILES	DAX1 inh-1	hcDAF12 agonist	hgDAF-12 ag	DAX1 inh-2	ssDAF12 agonist	DAX1 inh confirm	SF1 mutant ctr
CCN(CC)c1ccc(/C=N/N=C(c2ccccc2)c2ccccc2)c(O)c1	-1	-2	-1	0	-2	·	·
C/C(=N\NC(=O)c1ccco1)c1ccc(NC(=O)c2cccs2)cc1	4.7*	2	11*	1	0	-1	-1
O=S1(=O)C=CCN1Cc1cn(Cc2cccc(C(F)(F)F)c2)nn1	1	-1	5	·	-1	·	·
Cc1ccsc1-c1cc2nc(NCCCN(C)C)n(C)c(=O)c2s1	0	1	2	·	-1	·	·
Cc1c(CCNC=O)cc(C)c2c3c(oc12)CCCC3	4.9*	1	7	5.3*	0	6.5*	5.8*
O=C1/C(=C/c2cccs2)CCC/C1=C\c1cccs1	6.8*	6.2*	12*	4	0	13*	11*
C#CCN(C[C@H]1[C@H](OC(=O)Nc2cccs2)[C@H](OC(=O)Nc2cccs2)C[C@H]2C(=O)N(c3ccccc3)C(=O)[C@@H]12)S(=O)(=O)c1ccc(C)cc1	4.6*	-2	-3	0	-1	0	0
COc1ccc(C=C(C#N)c2ccc(OC)cc2)cc1	6.7*	3	17*	4	0	9.1*	4.0*
Cc1ccc(C2c3c(n[nH]c3C)C(=O)N2c2ccccc2)cc1 (stereo not drawn)	2	-1	-1	·	-1	·	·
CCOC(=O)c1c(C)[nH]c(C(=O)OCc2ccc(F)cc2)c1C	5.7*	3	8	3	-1	7.5*	5.8*
CC(C)CNC(=O)OCc1cn(Cc2ccc(C(F)(F)F)cc2)nn1	0	-1	-2	·	-1	·	·
CCN(CC)c1ccc(C2NC(=O)c3ccccc3N2)cc1 (stereo not drawn)	7.4*	7.9*	9	-2	1.1*	3	0
CS(=O)(=O)c1ccc(C(=O)NCC2(N3CCCCC3)CCCCC2)cc1	3	0	1	2	0	·	·
CCCCN(CC)CCCNC(=O)c1cc2c(=O)n(C)c3ccccc3c2n1C	4.7*	-1	1	3	-2	8.7*	2
c1ccc2sc(-c3ccc4c(c3)OCO4)nc2c1	·	·	·	1	·	·	·
Cc1cc(OCC(=O)NC(C)C)ccc1Cl	1	-2	-2	0	-1	·	·
O=C(Nc1ccc(Br)cc1)NC1CCCCCCC1	5.1*	1	11*	2	0	9.1*	6.0*
O=C(CCS(=O)(=O)c1ccccc1)N1CCN(c2ccccc2)CC1	9.3*	5	5	1	-1	6.8*	3.7*
COC(=O)c1ccccc1NC(=O)N1CCc2ccc(NC(=O)c3ccccn3)cc2C1	5.1*	1	7	1	0	-4	-3
O=C(NC(Cc1ccccc1)C(=O)O)c1ccccc1 (stereo not drawn)	-1	0	2	-1	0	·	·
O=[N+]([O-])c1cccc(-c2nc3ccc([N+](=O)[O-])cc3[nH]2)c1	1	1	3	1	-1	·	·
CCOC(=O)N1CCN(C(=O)c2cc(COc3ccc(OC)cc3Cl)on2)CC1	-1	0	2	2	-1	·	·
N=C1N(C(=O)OCc2ccccc2)/C(=C\C2=CCCCC2)C(Cc2ccccc2)N1Cc1ccccc1 (stereo not drawn)	-1	0	-1	·	-1	·	·
Cc1cccc(C)c1N1C(=O)c2ccccc2NC(=O)C1C(=O)NCCc1ccccc1F (stereo not drawn)	4.7*	0	1	·	-1	2	0
O=C(N/N=C/C(Br)=C\c1ccccc1)c1n[nH]c2c1CCC2	4.7*	5	1	-1	1.9*	21*	-4
SMILES	DAX1 inh-1	hcDAF12 agonist	hgDAF-12 ag	DAX1 inh-2	ssDAF12 agonist	DAX1 inh confirm	SF1 mutant ctr
CCN(CC)S(=O)(=O)c1ccc(NC(=O)CCN2C(=O)C3CC=CCC3C2=O)cc1 (stereo not drawn)	5.2*	-1	2	1	-1	1	1
CC(=Nc1ccccc1)C1=C(O)C(Cc2cccc(F)c2)NC1=O (stereo not drawn)	6.0*	2	-1	1	0	25*	-5
CN1OC[C@@H]2CN[C@H](c3ccc(-c4ccc(C#N)cc4)cc3)C[C@@H]21	5.4*	3	12*	3	1	14*	8.1*
O=C(/C=C/c1cccs1)Nc1scc(-c2ccccc2)c1C(=O)O	4.7*	3	13*	0	0	7.3*	3.6*
C/C(=N/NC(=O)c1ccco1)c1ccc(NC(=O)c2ccc(Br)o2)cc1	5.9*	4	9	0	-1	3	2
CCOc1cc(OCC)cc(C(=O)N2CCC[C@@H]2C(=O)N2CCC[C@H]2C(=O)NCc2ccccc2)c1	-1	1	-2	·	-1	·	·
CC1(C)OC(=O)C2=C(C[C@@H](C3CC3)O[C@@H]2C2CC2)O1	0	-1	-1	·	-1	·	·
Nc1[nH]c(C(=O)c2ccccc2)c(-c2cccc3ccccc23)c1C(=O)NCc1ccc(Cl)cc1Cl	1	1	3	·	-1	·	·
O=C(CN1CCN(S(=O)(=O)c2ccc(Cl)cc2)CC1)NCC1(N2CCOCC2)CCCCC1	4.7*	-2	-1	0	-1	1	2
O=C(c1ccccc1)C1C(=O)c2ccccc2C1=O	0	1	-1	0	-1	·	·
Cc1cccc(-c2cccc3c4c([nH]c23)[C@@H]2C[C@H](N(C)C(=O)c3ccco3)[C@H]([C@H](C)O)C(=O)N2CC4)c1	-1	-3	0	·	-2	·	·
CCOC(=O)N1CCC(NC(=O)CCCN2C(=O)CSc3ncccc32)CC1	0	0	3	2	-1	·	·
COC(=O)C1CCC(=O)N1C(c1ccc(OC)cc1)c1cc(OC)c(OC)c(OC)c1 (stereo not drawn)	6.2*	0	-5	1	-1	20*	-7
Cc1cccc(-c2nnc(-c3ccc4ccccc4c3)o2)c1	3.6*	4	12*	4.3*	0	·	·
Cc1cccc(NC(=S)NCCC(C)C)c1	0	1	2	-2	-1	·	·
O=C(NCCOc1ccccc1F)C1CCC(=O)N(CCc2cccc(F)c2)C1 (stereo not drawn)	0	0	-1	0	-1	·	·
CNc1cc(-c2ccc(OC)c(OC)c2)ncn1	5.3*	4	12*	·	0	9.5*	4.8*
CC(=O)c1ccc(-n2ccnc2)cc1	0	-2	0	2	-2	·	·
CCN(CC)S(=O)(=O)c1cccc(C(=O)NCC2(N3CCOCC3)CCCCC2)c1	0	0	1	0	-1	·	·
